Assay results taken from PubChem BioAssay AID652154 (Broad Institute, 2013).
Among all 360,000 compounds or so, about 4,200 (1.2%) were called active.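 The calls were made as follows: active = mean replicate inhibition at least 60% with every replicate also reaching 60%; inconclusive = only one of the two criteria is met; inactive = mean below 60% and not all replicates reaching 60%.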 The sample as a whole holds a higher share of actives than the screen did.

Assay: inhibitors of PAX8-driven TPO luciferase reporter, primary screen, RMG-I cells, single concentration (AID 652154);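 also: luciferase light reporting Pax8 driven TPO promoter activity; plate controls were median of neutral control wells for no effect and mitoxantrone controls for full effect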
Conditions: SteadyGlo, 24 h, at 12.6 µM, hits give high values
For `COc1ccccc1NC(=O)N1C[C@H]2[C@@H](c3ccccc31)[C@@H](CO)N2C(=O)C1CCCC1`, the inhibition was 14.9% (inactive). In the case of `C[C@H](CO)N1C[C@H](C)[C@H](CN(C)C(=O)Nc2ccc(F)cc2)Oc2ncc(-c3cc4ccccc4o3)cc2C1=O`, the inhibition is reported as 23.1% (inactive). In the case of `Cn1c(=O)[nH]c(=O)c2c1nc(N1CCN(C(c3ccccc3)c3ccccc3)CC1)n2CCO`, the inhibition is reported as 84.2% (active). With `O=C(N[C@H]1CC[C@@H](CCn2cc(Cc3ccccc3)nn2)O[C@H]1CO)c1cnccn1` the inhibition was -16.7% (inactive). For `C[C@H](CO)N1C[C@H](C)[C@@H](CN(C)Cc2ccncc2)Oc2ccc(NS(=O)(=O)c3ccc(Cl)cc3)cc2CC1=O`, the inhibition was 20.9% (inactive). With `COc1ccc(S(=O)(=O)N(C)C[C@H]2Oc3c(NC(=O)C4CCOCC4)cccc3C(=O)N([C@@H](C)CO)C[C@@H]2C)cc1` the inhibition was -8.86% (inactive). With `CN(c1cccc(NC(=O)c2ccc(CN3CCc4ccccc4C3)cc2)c1)S(C)(=O)=O` the inhibition was 72.6% (active). For `CCCC#Cc1ccc([C@H]2[C@H](CO)N3CCCCN(S(=O)(=O)CC)C[C@@H]23)cc1`, the inhibition was -26.1% (inactive). For `Cc1ccc(S(=O)(=O)N(C)C[C@H]2Oc3ccc(NS(=O)(=O)c4ccccc4)cc3CC(=O)N([C@@H](C)CO)C[C@H]2C)cc1`, the inhibition was -2.41% (inactive). For `COc1ccc(/C(N)=N/OC(=O)Cc2ccccc2)cc1`, the inhibition was -143% (inactive). With `COc1cccc(-c2ccc3c(c2)[C@@H]2[C@@H](CCN2S(=O)(=O)C2=NC(C)C=N2)[C@@H](CO)N3C)c1` (stereo not given in full) the inhibition was 19.4% (inactive). For `C[C@H](CO)N1C[C@H](C)[C@@H](CN(C)Cc2ccc3c(c2)OCO3)OCCCC[C@H](C)Oc2ccc(NC(=O)Nc3ccc(C(F)(F)F)cc3)cc2C1=O`, the inhibition was 36.6% (inactive). For `O=C(C[C@H]1C=C[C@H](NC(=O)Nc2ccccc2F)[C@@H](CO)O1)NCc1ccc(Cl)cc1`, the inhibition was -8.13% (inactive). In the case of `C[C@@H]1CN([C@H](C)CO)C(=O)c2cc(Br)cnc2O[C@@H]1CN(C)C(=O)Nc1ccc(F)cc1`, the inhibition is reported as 9.97% (inactive). For `C[C@H](CO)N1C[C@H](C)[C@H](CN(C)Cc2ccc(Cl)c(Cl)c2)OCCCC[C@H](C)Oc2ccc(NC(=O)NC3CCCCC3)cc2C1=O`, the inhibition was 92.7% (active). For `CCC(=O)N(C)C[C@@H]1Oc2ncc(C#C[C@H](C)O)cc2C(=O)N([C@@H](C)CO)C[C@@H]1C`, the inhibition was -26.1% (inactive). With `O=C(c1cccnc1)N1CC2(C1)[C@@H](c1ccccc1)[C@H](CO)N2C(=O)C1CCC1` the inhibition was -5.13% (inactive). With `C[C@@H]1CCCCO[C@@H](CN(C)C(=O)Nc2cccc3ccccc23)[C@H](C)CN([C@H](C)CO)C(=O)c2cc(NC(=O)NC3CCCCC3)ccc2O1` the inhibition was 34.7% (inactive). In the case of `C[C@H](CO)N1C[C@H](C)[C@@H](CN(C)Cc2cncnc2)Oc2cc(-c3ccccc3)ccc2S1(=O)=O`, the inhibition is reported as 1.94% (inactive). With `O=C(CN1CCOCC1)N1CCCCN2[C@H](C1)[C@H](c1ccc(-c3ccccc3F)cc1)[C@@H]2CO` the inhibition was 0.84% (inactive). In the case of `C[C@H](CO)N1C[C@H](C)[C@@H](CN(C)Cc2ccc(C(F)(F)F)cc2)OCc2ccccc2-c2c(n(C)c3ccccc23)C1=O`, the inhibition is reported as 24% (inactive). For `Cc1ccc(NC(=O)O/N=C/c2cccc([N+](=O)[O-])c2)cc1`, the inhibition was -64.7% (inactive). In the case of `C[C@@H]1CN([C@@H](C)CO)S(=O)(=O)c2ccc(C3=CCCCC3)cc2O[C@@H]1CN(C)Cc1cccc(C(=O)O)c1`, the inhibition is reported as -22.5% (inactive). With `O=C(COc1ccc(-n2cnnn2)cc1)Nc1ccccc1Cl` the inhibition was -3.21% (inactive). With `Cc1ccc(S(=O)(=O)Nc2ccc3c(c2)C(=O)N([C@H](C)CO)C[C@@H](C)[C@H](CN(C)S(=O)(=O)c2ccc(C)cc2)OCCCC[C@@H](C)O3)cc1` the inhibition was 71.3% (active). With `COc1ccccc1C#Cc1ccc2c(c1)O[C@H](CN(C)Cc1cccnc1)[C@@H](C)CN([C@H](C)CO)S2(=O)=O` the inhibition was 70% (active). With `O=C(C[C@H]1C=C[C@H](NC(=O)CC2CC2)[C@H](CO)O1)NCc1ccc(Cl)cc1` the inhibition was 0.511% (inactive). In the case of `Cc1ccc(S(=O)(=O)N(C)C[C@@H]2OCCCC[C@@H](C)Oc3ccc(NS(=O)(=O)c4ccccc4)cc3C(=O)N([C@H](C)CO)C[C@@H]2C)cc1`, the inhibition is reported as -6.72% (inactive). For `CC1CCCCC1NC(=O)COc1ccc(C#N)cc1` (stereo not given), the inhibition was -9.56% (inactive). For `COc1cc2c(cc1OC)CN(C(=O)c1cc(S(=O)(=O)N3CCCCC3)ccc1Cl)CC2`, the inhibition was -3.73% (inactive). For `C[C@@H]1CN([C@@H](C)CO)C(=O)Cc2cc(NS(=O)(=O)c3ccc(Cl)cc3)ccc2O[C@H]1CN(C)Cc1ccc(C(F)(F)F)cc1`, the inhibition was 84.5% (active). With `CCCNC(=O)c1c(Cl)cnn1-c1ccc(C)cc1` the inhibition was -169% (inactive). In the case of `COc1ccc(NC(=O)N(C)C[C@H]2OCCCC[C@H](C)Oc3ccc(NS(=O)(=O)c4ccc(Cl)cc4)cc3C(=O)N([C@@H](C)CO)C[C@H]2C)cc1`, the inhibition is reported as -13.3% (inactive). For `Cc1cccc(NC(=O)c2nc(S(=O)(=O)Cc3ccccc3)ncc2Cl)c1`, the inhibition was 64.5% (active). For `C[C@@H]1CN([C@H](C)CO)C(=O)Cc2cc(NC(=O)CCC(F)(F)F)ccc2O[C@@H]1CN(C)Cc1ccncc1`, the inhibition was -1.08% (inactive). With `CC(C)C#Cc1ccc([C@H]2[C@@H](CO)N3CCCCN(C(=O)Nc4ccccc4)C[C@H]23)cc1` the inhibition was 7.15% (inactive). With `COc1ccc(-c2cc(C(=O)NCCCN3CCCC3=O)c3ccccc3n2)cc1OC` the inhibition was 2.26% (inactive). For `COc1ccc(C(=O)Nc2cccc(S(C)(=O)=O)c2)cc1`, the inhibition was -14.4% (inactive). For `Cc1ccccc1S(=O)(=O)N1[C@@H](C#N)[C@H](c2ccccc2)[C@@H]1CO`, the inhibition was -4.36% (inactive). In the case of `COc1ccc(S(=O)(=O)Nc2ccc3c(c2)C(=O)N([C@@H](C)CO)C[C@H](C)[C@@H](CN(C)S(=O)(=O)c2ccc(C)cc2)OCCCC[C@@H](C)O3)cc1`, the inhibition is reported as 31.9% (inactive). With `COc1ccc(-c2cc(C(F)(F)F)nc(S(C)(=O)=O)n2)cc1OC` the inhibition was 122% (active). For `O=C(C[C@@H]1CC[C@@H]2[C@H](COC[C@H](O)CN2C(=O)Nc2cccc(Cl)c2)O1)NCCCN1CCOCC1`, the inhibition was -32.8% (inactive). With `C[C@H]1CN([C@@H](C)CO)S(=O)(=O)c2ccc(C#CCN(C)C)cc2O[C@H]1CN(C)C(=O)c1ccccc1F` the inhibition was -3.76% (inactive). With `C[C@H]1CCCCO[C@@H](CN(C)C(=O)NC2CCCCC2)[C@@H](C)CN([C@@H](C)CO)C(=O)c2cc(NS(=O)(=O)c3ccc(Cl)cc3)ccc2O1` the inhibition was 32.2% (inactive). For `C[C@@H]1CN([C@H](C)CO)C(=O)c2cccc(NC(=O)c3nc4ccccc4s3)c2O[C@@H]1CN(C)C`, the inhibition was -13.2% (inactive). For `Cn1cnc(S(=O)(=O)N2C[C@@H](O)COC[C@@H]3O[C@H](CC(=O)NCc4ccc(F)cc4)CC[C@H]32)c1`, the inhibition was -3.38% (inactive). For `Cc1ccc(S(=O)(=O)Nc2ccc3c(c2)C(=O)N([C@H](C)CO)C[C@H](C)[C@@H](CN(C)Cc2ccccc2)OCCCC[C@H](C)O3)cc1`, the inhibition was -7.59% (inactive). For `COc1ccc(CN2[C@H](CO)[C@@H]3c4ccccc4N(C(=O)C4CC4)C[C@@H]32)cc1`, the inhibition was 5.67% (inactive). In the case of `C[C@H]1CN([C@@H](C)CO)C(=O)c2cccc(NC(=O)Nc3ccc(C(F)(F)F)cc3)c2O[C@H]1CN(C)C(=O)NC1CCCCC1`, the inhibition is reported as 92.2% (active). For `C=CCC[C@H](Cc1ccc(F)cc1)C(=O)OC[C@H](C)NC(=O)[C@H](CC=C)CC(=O)N(CCO)Cc1ccccc1`, the inhibition was 23.7% (inactive). In the case of `COc1cc(OC)c(C(=O)Nc2ccccc2-c2ccccc2)cc1OC`, the inhibition is reported as -10.7% (inactive). For `C[C@@H]1CN([C@@H](C)CO)C(=O)Cc2cc(NC(=O)CCN3CCOCC3)ccc2O[C@@H]1CN(C)CC1CC1`, the inhibition was -46.4% (inactive). For `C/C=C/c1ccc([C@@H]2[C@@H](CO)N(C(C)=O)[C@H]2CN(C)C(=O)CN(C)C)cc1`, the inhibition was 0.935% (inactive). With `C[C@@H]1CN([C@H](C)CO)C(=O)Cc2cc(NC(=O)CCN3CCOCC3)ccc2O[C@H]1CN(C)Cc1ccncc1` the inhibition was -2.37% (inactive). For `COc1ccc(C(=O)NC(=S)NNC(=O)c2c(-c3ccccc3)noc2C)cc1`, the inhibition was 103% (active). In the case of `O=C(C[C@@H]1CC[C@@H]2[C@H](COC[C@H](O)CN2Cc2cccc(C(F)(F)F)c2)O1)NCc1ccc(F)cc1`, the inhibition is reported as 19.6% (inactive). For `C=CCn1c(COc2cccc3cccnc23)nnc1SCC(=O)OC`, the inhibition was 21.9% (inactive). In the case of `Cc1ccc(/C=N/NC(=O)COc2ccccc2-c2ccccc2)cc1`, the inhibition is reported as 87.7% (active). In the case of `CC[C@H](C)[C@H]1CNC(=O)C(=O)N1CC1CCN(CCc2ccc(OC)c(OC)c2)CC1`, the inhibition is reported as 5.58% (inactive). With `CC[C@]1(O)CC2CN(CCc3c([nH]c4ccccc34)[C@@](C(=O)OC)(c3cc4c(cc3OC)N(C=O)[C@H]3[C@@](O)(C(=O)OC)[C@H](OC(C)=O)[C@]5(CC)C=CCN6CC[C@]43[C@@H]65)C2)C1` (stereo not given in full) the inhibition was 82% (active). With `CN1C[C@H](O)COC[C@H]2O[C@H](CC(=O)NC3CCC3)CC[C@@H]21` the inhibition was -17.3% (inactive). With `CCC1Oc2ccccc2N(CC(=O)NCCCN2CCN(CC)CC2)C1=O` (stereo not given) the inhibition was 5.58% (inactive). With `Cc1ccc(S(=O)(=O)Nc2ccc3c(c2)C(=O)N([C@H](C)CO)C[C@@H](C)[C@H](CN(C)C(=O)Nc2ccc(C(F)(F)F)cc2)OCCCC[C@H](C)O3)cc1` the inhibition was 54.1% (inactive). With `COc1cccc(/C=N/Nc2cc(C)nc(-c3ccccc3O)n2)c1O` the inhibition was 90.5% (active). For `O=C(Cc1ccccn1)N1[C@@H]2CNc3ccccc3[C@@H]2[C@@H]1CO`, the inhibition was -15.2% (inactive). For `CN(C)CC#Cc1ccc([C@@H]2[C@H](CO)N3CCCCN(C(=O)Nc4ccc(F)cc4)C[C@@H]23)cc1`, the inhibition was 92.8% (active). With `C[C@H](NC(=O)C[C@H]1CC[C@H]2[C@@H](COC[C@H](O)CN2C(=O)Nc2cc(Cl)cc(Cl)c2)O1)c1ccccc1` the inhibition was 3.71% (inactive). In the case of `COc1ccc(CN(C)C[C@@H]2OCCCC[C@@H](C)Oc3ccc(NC(=O)Nc4ccc(OC)cc4)cc3C(=O)N([C@@H](C)CO)C[C@@H]2C)cc1`, the inhibition is reported as -12.3% (inactive). In the case of `C=CCC[C@@H](Cc1ccc(F)cc1)C(=O)OC[C@@H](C)NC(=O)[C@H](CC=C)CC(=O)N(CCO)Cc1ccccc1`, the inhibition is reported as 31.4% (inactive). In the case of `Cc1ccc(Oc2cc(NC(=O)CCCn3nc(C)c([N+](=O)[O-])c3C)cc([N+](=O)[O-])c2)cc1`, the inhibition is reported as 84.6% (active).
